The record followed here is PubChem BioAssay.

Values without a mark were called inactive. How the calls were made is not given here.

The assay is described as follows: P. aeruginosa biofilm formation inhibitors, primary screen, strain PAO1, LB-PBS medium, absorbance 600 nm (AID 1176). Further: test concentration not given here. To be noted: P. aeruginosa PAO1 growth/biofilm, A600, 12 h; higher = more signal.
Take `C=C(/C(=C/C[C@H](OC(C)=O)c1ccc(CO)o1)c1cc(C(=O)OC)ccc1OC)C(C)C`: the z-score was -0.0342.
Regarding `COC(=O)[C@@]1(Cc2ccccc2)N=C(c2ccc(OCCCO)cc2)O[C@H]1c1ccccc1`, the z-score was 0.991.
As for `CC(C)C[C@@H]1NC(=O)[C@@H]2C[C@H](C(=O)NCc3ccc(F)cc3)[C@H](c3cccc(OCCO)c3)N2C1=O`, the figure is 0.475; as for `O=C1c2ccccc2[C@](Cc2ccccc2I)(C(=O)NCCN2CCOCC2)[C@H](c2ccc(CO)cc2)N1C1CCCCC1`, 0.531.
As for `O=C1c2ccccc2[C@](Cc2ccccc2I)(C(=O)NCCN2CCOCC2)[C@H](c2ccc(CO)cc2)N1Cc1ccccc1Cl`, the figure is 0.916; as for `CC(C)C(=C=CC[C@@H](O)c1ccc(OCCO)cc1)C[C@@H](O)COCc1ccccc1`, 0.919.
As for `COC(=O)[C@]1(CCC(=O)OC(C)(C)C)N=C(c2ccc(OCCCO)cc2)O[C@@H]1c1ccccc1CN=[N+]=[N-]`, the figure is 1.53.
Regarding `NC(=O)NCC#Cc1ccc2c(c1)[C@]1(C(=O)N2)[C@H](c2ccccc2OCCO)N2[C@H](c3ccccc3)[C@H](c3ccccc3)OC(=O)[C@H]2[C@@H]1C(=O)Nc1nc2ccccc2s1`, the z-score was 2.29.
As for `C=CCC(OC(C)=O)[C@@H]1[C@@H](N(Cc2ccc(-c3ccccc3)cc2)C(=O)Cc2ccc(OC)cc2)c2cc(OCCCO)ccc2N1C(=O)Cc1ccc2ccccc2c1` (stereo not given in full), the figure is 0.562; as for `C=C(CCCC)C(=O)CC[C@@H](OC(=O)c1ccccc1-c1ccccc1C(=O)O)c1ccc(OCCO)cc1`, 0.956.
Turning to `CCCC[C@@H]1C[C@H]1[C@@H](NC(=O)c1ccco1)c1ccccc1C(F)(F)F`, the z-score was -0.0298.
`CCOC(=O)C[C@H]1[C@H](OC(=O)c2cc3ccccc3oc2=O)[C@@H](NC(=O)c2ccccc2)c2cc(OCCCO)ccc2N1C(=O)c1ccc2ccccc2n1`: the z-score was -0.246.
As for `CCN(CC)c1ccc(N2CC=CC34O[C@@H]5C=CCCOC(=O)C5[C@H]3C(=O)N(CCCCCCO)[C@@H]4C2=O)cc1` (stereo not given in full), the figure is 0.786; as for `COC(=O)[C@@]1(Cc2ccccc2)[C@H]2c3cc(C(=O)N(C)C)n(Cc4ccsc4Br)c3C[C@H]2CN1C(=O)c1ccccc1`, 0.467.
As for `COCCOC(=O)N1C(=O)[C@@]2(c3ccccc31)[C@H](c1ccccc1OCCO)N1[C@H](c3ccccc3)[C@H](c3ccccc3)OC(=O)[C@H]1[C@@H]2C(=O)N1CCN(c2ncccn2)CC1`, the figure is 3.61.
As for `O[C@@H](Cc1ccccc1)[C@H]1C2C=CCCC=C2CN1Cc1cccc(Cl)c1` (stereo not given in full), the figure is 1.27; as for `COc1cc2c(cc1OC)CN(C(=O)[C@@H]1[C@H]3C(=O)O[C@H](c4ccccc4)[C@H](c4ccccc4)N3[C@H](c3ccccc3OCCO)[C@@]13C(=O)Nc1ccc(C#CCCO)cc13)CC2`, 2.35; as for `Cc1ccc(S[C@]2(C(=O)O)CC(=O)N(C(C)C)[C@@H]2c2ccc(CO)cc2I)cc1`, 0.953.
With `O=C1O[C@H](c2ccccc2)[C@H](c2ccccc2)N2[C@H]1[C@@H](C(=O)N1CCCCCCC1)[C@]1(C(=O)Nc3ccc(C#CCCO)cc31)[C@H]2c1ccccc1OCCO`, the z-score was 1.15.
In the case of `C=CCNC(=O)[C@@H]1[C@H]2C(=O)O[C@H](c3ccccc3)[C@H](c3ccccc3)N2[C@H](c2ccc(O)cc2)[C@@]12C(=O)N(C(=O)OCCOC)c1ccc(C#CCNC(N)=O)cc12`, the z-score is 0.318.
`O=C(c1ccccc1)N1C(=O)[C@@]2(Cc3ccccc31)N=C(c1ccc(OCCCO)cc1)O[C@H]2c1ccccc1`: the z-score was 0.702.
As for `C=C(/C(=C/C[C@H](OC(C)=O)c1ccccc1OCCO)c1cnc2ccccc2c1)C(C)C`, the figure is 2.19; as for `CC(C)C(CO)N1C(=O)[C@@H]2C3C(=O)OCCC/C=C\[C@H]3OC23C=CCN(CCN2CCOCC2)C(=O)[C@@H]13` (stereo not given in full), 0.109.
Turning to `CCCC[C@H]1OB(O)C[C@H]2C1=C(COC)C[C@H]1C(=O)N(C)C(=O)[C@H]12`, the z-score was 0.118.
Turning to `COC(=O)[C@@]1(Cc2ccc(F)cc2)[C@H]2c3cc(C(=O)N(C)C)n(Cc4ccc(Cl)c(C(F)(F)F)c4)c3C[C@H]2CN1C(=O)c1ccccc1`, the z-score is 1.09.
As for `COc1ccc(CCNC(=O)[C@@]2(Sc3ccc(C)cc3)CC(=O)N(C3Cc4ccccc4C3)[C@@H]2c2ccc(CO)cc2I)cc1`, the figure is -0.171; as for `CCCC[C@H]1OB(O)C[C@H]2C1=C(COC)Cn1c(=O)n(-c3ccccc3)c(=O)n12`, 0.0937.
As for `CN(C)CCCCCCNC(=O)[C@@H]1C[C@@H]2C(=O)N[C@@H](Cc3ccccc3)C(=O)N2[C@@H]1c1ccc(O)cc1`, the figure is -0.0059; as for `C=C(COC)/C(=C/C[C@H](OC(C)=O)c1ccc(CO)o1)c1cc(C(=O)OC)ccc1OC`, -0.317; as for `COC(=O)[C@@]1(Cc2ccc(OC)cc2)[C@@H]2C(=CC(=O)[C@H]2CC(=O)C(=O)N2CCCC2)CN1C(=O)c1ccccc1`, -0.374.
As for `Cc1ccc(N2C(=O)c3ccccc3[C@@H](C(=O)NC3CC3)[C@@H]2c2ccc(CO)cc2)nc1`, the figure is 0.0714.
Turning to `COCCOC(=O)N1C(=O)[C@@]2(c3cc(C#CCC(C(=O)OC)C(=O)OC)ccc31)[C@H](C(=O)Nc1nc3ccccc3s1)[C@H]1C(=O)O[C@H](c3ccccc3)[C@H](c3ccccc3)N1[C@@H]2c1ccccc1OCCO`, the z-score is 2.96.
Turning to `COCCOC(=O)N1C(=O)[C@@]2(c3cc(C#CCC(C(=O)OC)C(=O)OC)ccc31)[C@H](c1ccccc1OCCO)N1[C@H](c3ccccc3)[C@H](c3ccccc3)OC(=O)[C@H]1[C@@H]2C(=O)NC[C@H](O)c1ccccc1`, the z-score was 2.23.
As for `CCCC[C@@H]1C[C@H]1[C@@H](NC(=O)c1ccccc1)c1ccc(C(=O)OC)cc1`, the figure is 0.771.
As for `O=C1[C@@]23C=C(Br)[C@H](C[C@@H]2CCOC3)[C@@]12CO2`, the figure is 0.261.
